# A selection: hits, their analogues and other compounds. The true share with any hit is near 2.2%.
# Mot1-301 SUMO = inhibitors of SUMOylation pathway: yeast Mot1-301 growth rescue | S. cerevisiae Mot1-301 growth rescue, ATP luminescence, 38.5C; percent above DMSO median, 100 means doubled | growth rescue, % at 18.8 µM | actives 1% (n = 320,000);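 active = every valid replicate shows activation above 250% relative to neutral control wells; inactive = the rest, any valid replicate at or below 250%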;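 note: OY570 slx delta 5 strain wells were the positive control but not used for scaling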
# Efflux pump mplx = inhibitors of Candida antifungal efflux pumps expressed in yeast; S. cerevisiae Candida pump triplex, Nile Red efflux; inhibition, % at 10 µM; actives 0.44% (n = 330,000); AID 485275;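 active = plate passing quality check with inhibition over a set limit, or well fluorescence over plate mean plus 4 SD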;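 note: Nile Red retained in pooled yeast measured as flow cytometry median fluorescence; 0% = buffer negative control and 100% = Enniatin B positive control; higher means more Nile Red kept so more efflux inhibition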
# sPLA2-III inh = Inhibits HGIII-sPLA2 liposome hydrolysis, primary screen. QFRET BODIPY PC-A2 liposome hydrolysis, fluorescence. inhibition, % at 12.2 µM. actives 0.56% (n = 370,000). Q9NZ20. AID 743126;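 active = inhibition above mean plus 3 SD of compounds lying within the high and low control bounds, cut at about 19% in these data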;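 note: 0% = median of test compound wells and 100% = no enzyme DMSO wells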
# Target sequence (Q9NZ20 whole entry, looked up): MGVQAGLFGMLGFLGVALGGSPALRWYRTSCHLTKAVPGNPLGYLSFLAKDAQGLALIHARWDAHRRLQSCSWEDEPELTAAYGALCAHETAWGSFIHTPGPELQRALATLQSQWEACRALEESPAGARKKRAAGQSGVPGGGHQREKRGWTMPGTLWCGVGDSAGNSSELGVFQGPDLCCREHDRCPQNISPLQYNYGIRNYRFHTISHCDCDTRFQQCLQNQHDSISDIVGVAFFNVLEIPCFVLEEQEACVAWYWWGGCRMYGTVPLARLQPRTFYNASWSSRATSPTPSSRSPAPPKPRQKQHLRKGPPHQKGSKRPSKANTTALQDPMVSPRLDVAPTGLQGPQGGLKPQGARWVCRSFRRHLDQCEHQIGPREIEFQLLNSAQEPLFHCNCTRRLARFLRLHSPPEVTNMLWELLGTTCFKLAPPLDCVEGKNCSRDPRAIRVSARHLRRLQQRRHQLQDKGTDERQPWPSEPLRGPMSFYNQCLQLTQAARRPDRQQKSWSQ
# SKN-1 block = C. elegans SKN-1 inhibition. C. elegans VP596 Pgst-4::GFP/RFP ratio, acrylamide-induced, 24 h. inhibition, % at 21.8 µM. actives 0.49% (n = 360,000). AID 624304;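 active = interference check ratio from 0.5 to 1.5 plus GFP to RFP signal ratio inhibition reaching or exceeding a fixed threshold, cut at about 30% in these data, passing the limit was not always enough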
# Yeast Mot1 SUMO = SUMO pathway inhibitors in yeast Mot1-301 growth. shares compounds with Mot1-301 SUMO. S. cerevisiae Mot1-301 galactose growth, ATP luminescence, 24 h; -100 = growth of slx-deleted rescue strain. growth activity, percent, % at 42 µM. 2,300 tested, under 10 active;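 active = Signal drops as the depositor expects, and the fitted half-maximal dose is no more than ten times the top valid tested dose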;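 note: more negative values mean stronger growth rescue toward the control strain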
# Active calls of the source: *; . = no result shown; + = active, no number.
SMILES,Mot1-301 SUMO,Efflux pump mplx,sPLA2-III inh,SKN-1 block,Yeast Mot1 SUMO
COc1ccccc1C(=O)N/N=C/c1cnc2ccccc2n1,59,0,-3,-3,.
OC(c1cccc(Cl)c1)c1nc(-c2ccc(Cl)cc2)cs1 (centres undefined),.,.,7,15,.
Cc1[nH]nc2c1C(c1ccc(Br)cc1)N(c1ccccc1)C2=O (centres undefined),.,.,-6,.,.
C=CSc1sc(Cl)c(N(C)C)c1[N+](=O)[O-],411*,0,-1,11,0
CCS(=O)(=O)N1CCC(C(=O)N2CCc3ccccc3C2)CC1,364*,0,-1,11,0
O=C(c1ccccc1)C(CN1CCCCC1)c1ccccc1 (centres undefined),.,.,8,-6,.
CC1(OC(=O)CCc2ccccc2)C(=O)C=C2C=C(c3ccc(C#N)cc3)N(CCN3CCOCC3)C=C2C1=O (centres undefined),-19,0,-2,21,.
COc1ccccc1CC(=O)N1CCN(S(=O)(=O)c2ccccc2)CC1,383*,0,3,0,0
O=C(NC1CCOC1=O)OCc1ccccc1 (centres undefined),.,.,8,8,.
COc1cc2c(cc1OC)C(c1ccccc1C)CC(=O)N2 (centres undefined),732*,0,-2,2,0
CCOC(=O)c1nc(Nc2ccc(C(C)=O)cc2)c2ccccc2n1,3,0,-2,-2,.
CCOC(=O)CC1C(=O)NCCN1c1nc2ccc(C)cn2c(=O)c1/C=C1\SC(=S)N(C(C)CC)C1=O (centres undefined),5,0,.,.,.
COc1ccc(N2C(=O)CCC(C(=O)NCc3cccnc3)C2c2ccc(OC)c(OC)c2)cc1 (centres undefined),359*,0,-2,-12,1
Cc1cccc(NC(=O)C[n+]2ccccc2)c1,-8,0,-2,27,.
CCC(=O)N1c2ccc(S(=O)(=O)N3CCN(CC)CC3)cc2CC1C (centres undefined),5,0,7,6,.
Cc1cc(C)nc(SCC2COc3ccccc3O2)n1 (centres undefined),393*,0,3,-9,1
COc1ccc(Cl)cc1S(=O)(=O)N1CCN(C(=O)c2n[nH]c(=O)c3ccccc23)CC1,11,0,1,1,.
COC(=O)Cc1ccc(NC(=S)NNC(=O)c2ccccc2Br)cc1,-4,-14,13,6,.
CCOC(=O)c1c(CSc2ccccc2)n(C)c2cc(Br)c(O)c(CN(C)C)c12,-14,0,-26,-1,.
COc1ccc(CCNC(=O)c2cccc([N+](=O)[O-])c2)cc1OC,19,0,1,-7,.
O=C(CCc1ccccc1)N1CCN(c2ccccc2F)CC1,793*,0,-1,-3,0
COc1ccc(NC(=O)C2CCCN2S(=O)(=O)c2cccc3cccnc23)cc1OC (centres undefined),414*,0,1,-8,0
Cc1ccc(C(=O)N2CCC3(CC2)Oc2ccc(F)cc2C(=O)C32CC(c3ccc(Cl)cc3)=NO2)s1 (centres undefined),-6,0,4,14,.
CCN(CC(=O)NC1CCS(=O)(=O)C1)S(=O)(=O)c1ccc(Cl)cc1C(F)(F)F (centres undefined),11,0,-5,-5,.
COc1ccccc1CC(=O)Nc1ccccc1C(=O)O,2,0,2,4,.
SMILES,Mot1-301 SUMO,Efflux pump mplx,sPLA2-III inh,SKN-1 block,Yeast Mot1 SUMO
CCN1CCN(c2cc3c(nn2)Oc2ccccc2N3C)CC1,0,0,11,-3,.
Cc1nnc(C)n1/N=C/c1cc2ccccc2nc1Cl,608*,0,2,0,0
CC1c2cc3c(cc2CCN1CC(=O)Nc1ccccc1)OCCCO3 (centres undefined),653*,0,-4,-7,0
COC(=O)C(CC(C)C)NC(=O)CNC(=O)c1ccccc1C (centres undefined),+,0,-1,6,0
CCOc1ccc(C(=O)NCC2OCCc3ccccc32)cc1 (centres undefined),748*,0,-1,3,0
O=C(CCC(F)(F)F)N1CCCC(CO)(CCc2ccccc2)C1 (centres undefined),738*,0,4,-14,1
Cc1ccccc1-n1c(-c2ccoc2C)n[nH]c1=S,15,0,4,-4,.
O=C(CSc1nnc(-c2ccc(Br)cc2)o1)Nc1cccc2ccccc12,663*,0,-5,5,0
CCC1(CC)NC(=O)N(CC(=O)N2N=C(c3ccc(Cl)cc3)CC2c2ccco2)C1=O (centres undefined),581*,0,-20,4,0
COc1cc(/C=N/NC2=NS(=O)(=O)c3ccccc32)cc(OC)c1OC,630*,0,6,-9,0
Cc1ccc(C(=O)N2CCC3(CC2)Oc2ccc(F)cc2C(=O)C32CC(c3ccccc3)=NO2)s1 (centres undefined),-9,3,-6,10,.
CC(C)N(C(=S)Nc1cccc(S(=O)(=O)N(C)C)c1)c1ccccc1,454*,0,14,1,1
O=C(/C=C/c1c[nH]c2ccccc12)c1ccccc1,123,0,-33,16,.
COc1ccc(C(=O)N/C(=C\c2cc(OC)c(OC)cc2[N+](=O)[O-])C(=O)NCCO)cc1,993*,0,-1,-13,0
O=S1(=O)CC(N2CCCCC2)C(N2CCCCC2)C1 (centres undefined),366*,0,3,-18,0
O=C(CNC(=O)c1cc(S(=O)(=O)N2CCCCC2)ccc1N1CCOCC1)Nc1ccc(F)c(F)c1,9,0,1,4,.
C[C@@]12C(=O)Nc3cc(F)ccc3C(=O)N1[C@H]1c3ccccc3OC[C@@H]1[C@@H]2c1ccccc1,+,0,.,14,0
CCn1c(SCC(=O)NNC(=O)c2ccc(C)cc2)nnc1-c1ccco1,15,0,0,6,.
COc1ccc(/C(N)=N/OC(=O)c2cccs2)cc1,278,0,17,1,.
COc1ccc(OC)c(-c2nn(-c3ccccc3)cc2C(=O)NCC(c2ccco2)N2CCCC2)c1 (centres undefined),-17,0,-15,0,.
NS(=O)(=O)c1ccc(NC(=S)N2CCC(O)CC2)cc1,2,0,-2,-10,.
CC1CC1C(=O)OCC(=O)Nc1cccc(Br)c1 (centres undefined),.,.,-2,18,.
CCCOc1ccccc1C1NC(=O)NC(C)=C1C(=O)OCc1ccccc1 (centres undefined),735*,0,-8,5,0
CCn1c2ccccc2c2cc(/C=N/NC(=O)c3ccccc3C)ccc21,73,0,11,4,.
CC(=O)Nc1nn(C)c2nc3ccc(C)cc3cc12,479*,0,9,-3,0
CCn1c(=O)c2ccccc2n2c(SCC(=O)N3CCc4ccccc4C3)nnc12,16,0,1,3,.
CCOc1ccc(Br)cc1S(=O)(=O)N1CCCN(C)CC1,12,0,0,-2,.

# High-throughput results (PubChem BioAssay)
